# Source: PubChem
# Measles CPE: compounds protecting cells from measles virus cytopathic effect, primary screen, measles RdRp inhibitor project, single point, MLSMR library, absorbance | protection (pct of control), % at 4 µM | actives 1.5% (n = 140,000) | Measles virus-infected cells, CPE protection; in the data active = protection mostly above about 24%, no sharp cut-off; inactive = mostly below about 26%
# Smad3 FoxH1 inh: Smad3/FoxH1 peptide binding inhibitors, primary screen, biochemical, TR-FRET; Mothers against decapentaplegic homolog 3 (Homo sapiens), P84022; TR-FRET Smad3/Dy647-FoxH1 peptide binding, europium anti-His; inhibition, % at 25 µM; actives 0.29% (n = 88,000); AID 630, 2007;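 active = compounds that reduce the energy-transfer binding signal between the protein and its labelled peptide by more than half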
# Target sequence (P84022 whole entry, looked up): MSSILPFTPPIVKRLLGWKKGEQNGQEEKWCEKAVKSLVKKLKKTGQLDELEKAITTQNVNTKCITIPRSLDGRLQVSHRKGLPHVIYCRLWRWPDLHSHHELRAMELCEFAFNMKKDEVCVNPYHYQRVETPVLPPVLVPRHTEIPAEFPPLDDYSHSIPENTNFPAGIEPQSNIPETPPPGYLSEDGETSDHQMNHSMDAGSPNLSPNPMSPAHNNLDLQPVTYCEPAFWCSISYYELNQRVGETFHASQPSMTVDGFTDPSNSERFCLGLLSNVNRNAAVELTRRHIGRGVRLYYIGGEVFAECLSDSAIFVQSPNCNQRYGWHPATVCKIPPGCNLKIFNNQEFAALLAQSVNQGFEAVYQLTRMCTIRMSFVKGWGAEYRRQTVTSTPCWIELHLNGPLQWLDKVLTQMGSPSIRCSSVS
# MT1-MMP txn act: MT1-MMP promoter reporter activation – cell-based, luciferase luminescence, primary screen; actives 0.16% (n = 86,000); HT1080 MT1-MMP promoter luciferase reporter, overnight; active compounds read high; activation factor at 10 µM;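 active = activation factor of at least 2 for MT1-MMP transcription at 10 µM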
# Numbers stand for hits; - = inactive; . = no result given; [ ] = dose if it differs, or a comment. Shown are actives, neighbours in structure and some others; about 1.7% of the full set was active somewhere.
SMILES,Measles CPE,Smad3 FoxH1 inh,MT1-MMP txn act
Cc1c(Cl)c([N+](=O)[O-])nn1CC(=O)NC(C)C1CC2CCC1C2 (stereo not given),48.4,.,.
CC(=O)NC(CCS(C)(=O)=O)C(=O)Nc1cccc(C)c1 (stereo not given),-,-,-
CN(Cc1ccccc1)Cc1nc2c(c(=O)n(C)c(=O)n2C)n1Cc1ccccc1Cl,53,-,-
Cc1ccc(S(=O)(=O)CNC(=S)c2cccc(Cl)c2)cc1,43,.,.
CCCCC(=O)Nc1ccc2oc(-c3ccncc3)nc2c1,-,-,-
O=[N+]([O-])c1cc(Cc2cc([N+](=O)[O-])c3cccnc3c2O)c(O)c2ncccc12,.,99,.
CS(=O)(=O)c1sc2nc(-c3cccs3)cc(-c3ccccc3)c2c1N,-,-,2.2
CCOC(=O)C(=O)NNc1cccc(C)c1C,44.6,.,.
O=C(c1ccccc1)N1CCc2ccccc21,-,-,.
COc1ccc(OCCC(=O)OCC(=O)Nc2ccc(Br)cc2)cc1,-,.,.
O=Cc1cn(-c2ccccc2)nc1-c1ccc2c(c1)OCCO2,-,-,2
COc1cccc(NC(=O)C(NCC(C)(C)CN(C)C)c2ccccc2)c1 (stereo not given),46,.,.
NC(N)=Nc1ccc(-c2ccc(N=C(N)N)cc2)cc1,.,-,.
CCOC(=O)c1c(/N=C/N(C)C)sc(/C=N/Nc2ccccc2)c1-c1ccc(Cl)cc1,-,.,.
c1ccc2c(CN3CCN(Cc4c[nH]c5ccccc45)CC3)c[nH]c2c1,.,-,.
COC(=O)N/N=C/c1ccc([N+](=O)[O-])o1,-,-,-
CCC1=C2CC[C@H]3C(=O)N(c4ccccc4)C(=O)[C@H]3[C@H]2[C@@]2(Cc3ccccc3)C(=NCC3CC3)OC(=O)N2C1=O,.,.,-
O=C(N/N=C/c1c[nH]c2ccccc12)c1ccncc1,-,.,.
CCc1ccccc1NS(=O)(=O)c1ccc2c(c1)NC(=O)CC(=O)N2,37,.,.
O=C(CCc1ccccc1)Nc1ccc(NC(=O)c2ccco2)cc1,-,-,-
CC12C(=O)N(c3ccc(C(=O)N4CCOCC4)cc3)C(=O)C1C1c3ccccc3C2c2ccccc21 (stereo not given),-,.,.
Cc1cccc(-n2c(C)nc3cc(C(=O)NCc4ccc5c(c4)OCO5)ccc32)c1,-,.,.
O=[N+]([O-])c1cc(/C=N\Nc2nccs2)ccc1O,-,78,-
Cc1sc(NC(=O)c2ccc(Cl)s2)c(C(N)=O)c1C,-,-,2.2
COc1cccc(C(=O)CSc2nnc(CNc3nc(-c4ccccc4)cs3)n2C)c1,52,-,-
SMILES,Measles CPE,Smad3 FoxH1 inh,MT1-MMP txn act
CCCCC(=O)Nc1ccccc1C(=O)N1CCOCC1,37,-,-
Cc1nc2nc3c(c(=O)n2[nH]1)CCCC3,29,.,.
NC(=S)Nn1c(CCC(=O)O)ccc1-c1ccc(Br)cc1,-,.,.
CN(CCc1ccccn1)c1ccc2c(c1)C(=O)c1ccccc1-2,.,-,.
O=C(O)c1cccc(N2C(=O)c3cccc(Oc4ccc(Cl)cc4)c3C2=O)c1,-,.,.
COC(=O)c1ccc(C(NC(=O)OCc2ccccc2)/C(=C/[C@@H](C)C(=O)NCc2ccc(S(C)(=O)=O)cc2)C(F)(F)F)cc1 (stereo not given in full),.,.,-
CCOC(=O)N1CCC(NC(=O)C2CCN(c3nc(-c4ccc(OC)cc4)no3)CC2)CC1,44,.,.
CCN1CCN(c2ncnc3c2cnn3-c2ccccc2)CC1,-,-,-
CC1(C)O[C@H]2[C@@H](O1)[C@@H](On1nnc3ccc(Cl)cc31)O[C@@H]2[C@@H]1COC(C)(C)O1,.,-,.
O=C(O)c1ccc(S(=O)(=O)N2CCC(c3nc(-c4ccccc4Cl)no3)CC2)cc1,-,-,-
COC(=O)c1nn(-c2ccccc2)c(=O)cc1Oc1ccc(Cl)cc1,-,.,.
Cc1ccc(SCC(=O)Nc2ccccc2C(=O)N2CCOCC2)cc1,-,.,.
CCc1cccc2c(/C=N/NC(=O)c3cccc(S(=O)(=O)Nc4ccccc4Cl)c3)c[nH]c12,-,.,.
O=C(Nc1ccc(Cl)c(Cl)c1)N1CCC(N2CCCCC2)CC1,61,.,-
Cc1ccc(-c2nc(N)sc2CC(=O)OCC(=O)NC2CCCC(C)C2C)cc1 (stereo not given),26,.,.
CN(C)Cc1c[nH]c2nc[nH]c(=O)c12,.,68,.
COc1ccc(C2c3c(oc4ccccc4c3=O)C(=O)N2CC2CCCO2)cc1 (stereo not given),-,-,-
COc1ccc(C2=NOC(C(=O)NCc3ccccc3)C2)cc1 (stereo not given),-,-,-
Cc1c(Br)cc(C(=O)NCc2ccco2)c(C)c1C,103,-,-
CCCOc1ccc(C(=O)N2CCCC2C(=O)O)cc1 (stereo not given),-,-,-
O=C1CC(c2ccc(Cl)cc2)n2nc(N3C(=O)CCC3=O)nc2N1 (stereo not given),-,-,-
CCOC(=O)N1CCC(N(CCOC)C(=O)Nc2ccc(CC)cc2)CC1,-,-,-
CCN(CC)c1ccc2cc(S(=O)(=O)c3ccc(C)cc3)c(=O)oc2c1,-,.,.
COC(=O)[C@@]1(Cc2ccccc2)[C@H]2c3cc(C(=O)N4CCCC4)n(Cc4cccc5ccccc45)c3C[C@H]2CN1C(=O)c1ccccc1,.,.,-
O=C(CSc1ncc(-c2ccccc2)n1CC1CCCO1)N1CCCCC1 (stereo not given),-,-,-
SMILES,Measles CPE,Smad3 FoxH1 inh,MT1-MMP txn act
CCOC(=O)c1c(C)[nH]c(C)c1C(=O)COC(=O)c1ccc(S(=O)(=O)N(CC)CC)cc1,51.1,-,-
O=C(CCSCCC(=O)Nc1ccccc1F)Nc1ccccc1F,-,.,.
CCCC[C@H]1C[C@@H]1[C@@H]1N(P(=O)(c2ccccc2)c2ccccc2)[C@](CO)(c2ccccc2)CC12CC2,.,.,-
O=C(C1CCCN(S(=O)(=O)c2cccc3nonc23)C1)N1CCN(c2ccccc2)CC1 (stereo not given),-,-,-
O=C1CC(c2ccc3c(c2)OCO3)C2=C(CCCC2=O)N1 (stereo not given),-,-,-
COc1ccc(Cl)cc1CSc1n[nH]c(C)n1,27.0,-,-
COC(=O)[C@@H]1C[C@@]1(C)[C@@H](NC(=O)OCc1ccccc1)c1ccccc1,.,.,-
CC(C)OCCCNC(=O)c1cccc(NC(=O)c2ccccc2)c1,-,.,.
C=C(Cl)COc1cc(C)cc2oc(=O)cc(CC)c12,-,-,.
COc1cc(/C=N/OCC(=O)Nc2ccc(OC(F)F)cc2)ccc1OCc1ccccc1,-,.,.
O=C(CSc1nc2cc(Cl)ccc2s1)N1CCN(C(=O)c2ccco2)CC1,61,-,-
CCn1c(SCC(=O)Nc2oc(-c3ccccc3)c(-c3ccccc3)c2C#N)nnc1-c1ccncc1,-,-,-
FC(F)(F)c1nc(N2CCCC2)ncc1-c1nnnn1-c1ccccc1,62,.,.
CC(C)CCn1c(Oc2ccccc2Cl)nc2c1c(=O)n(C)c(=O)n2C,49,-,-
CCCNC(=O)c1cc(-c2ccc(Br)cc2)on1,-,-,-
CSc1cc(C)n(-c2ccc(Cl)cc2)c(=S)c1C(C)=O,-,.,.
O=C(C1Cc2ccccc2CN1S(=O)(=O)c1ccc(F)cc1)N1CCCCCC1 (stereo not given),-,77[fluorescence artefact?],-
CCc1ccc(OCC(=O)NC(NC(=S)Nc2ccccc2OC)C(Cl)(Cl)Cl)cc1 (stereo not given),43,.,.
Cc1ccc(NC(=S)N(Cc2ccco2)C2CCN(C(C)C)CC2)cc1,38.6,.,.
CCCn1c(=O)c(C(=O)Nc2nnc(CC)s2)c(O)c2ccccc21,.,53[fluorescence artefact?],-
O=C(Nc1cc(SCCO)cc([N+](=O)[O-])c1)c1ccco1,-,.,.
CCCCOCC1CN(c2ccccc2)C(=O)CS1 (stereo not given),-,-,-
CC(=O)Nc1ccc(S(=O)(=O)NNC(=O)COc2cccc(C)c2)cc1,-,.,.
CCOc1ccc(/C=N/OC(C)C(=O)NCc2ccc3c(c2)OCO3)cc1 (stereo not given),-,.,.
